Test results published in PubChem BioAssay (NCI).
The panel holds about 83,000 compounds, 20% with a hit somewhere; the sample as a whole holds those more often.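 Negative percent growth values reflect cell death: -40 means 40% of the cells present at the start died, and -100 means all died.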 Unmarked numbers belong to inactive results. Calls of active or inactive are those of the source.

test system: OVCAR-3 ovarian; test: NCI-60 one-dose screen, 48 h (100 = growth as untreated, 0 = no growth, -100 = all killed); details: 10 µM unless noted
Experimental: Growth inhibition of the OVCAR-3 human tumor cell line is measured as a screen for anti-cancer activity. Cells are grown in 96 well plates and exposed to the test compound for 48 hours. Compounds are tested at a single concentration, which is 10^-5 M for most compounds. The reported endpoint is percent growth (GI% or GIPRCNT), where numbers from 0 - 100% represent growth inhibition, and numbers from -100% - 0 represent cell death. For example, a value of 40 represents 60% growth inhibition. A value of 0 means no net growth occurred over the course of the experiment. A value of -40 indicates 40% of cells at the beginning of the experiment died by the end of the experiment. A value of -100 means all cells are dead at the end of the experiment.
NCI-60 Human Tumor Cell Lines Screen was performed using the standard one-dose NCI protocol, which is described in more detail at https://dtp.cancer.gov/discovery_development/nci-60/default.htm.
Compounds with GIPRCNT values below 10 were considered active. Activity score was based on GIPRCNT using the following formula: […]
Score is 0 for GIPRCNT values of 100 or above, 50 for GIPRCNT values of 0, and 100 for GIPRCNT values of -100.

Row | Compound | growth
1 | COc1cc(C2=NN(C(C)=O)C(c3ccc(N4CCOCC4)cc3)C2)cc(OC)c1OC (stereo not given) | 120%
2 | N/C(=N\OC(=O)CSc1nc2ccccc2s1)c1ccc(Cl)cc1 | 111%
3 | CN(C)c1ccc(/C=N/Nc2nc(N/N=C/c3ccc(N(C)C)cc3)nc(N3CCOCC3)n2)cc1 | 109%
4 | COc1ccc(-c2nn(-c3ccccc3)cc2/C=C/C(=O)c2ccc(NC(=O)CCCCCCC(=O)NO)cc2)cc1 | 96.2%
5 | Cc1nn(-c2ccc(Br)cc2)c2nc(CCl)[nH]c(=O)c12 | 116%
6 | CCOC(=O)c1nn(-c2ccc(C)cc2)c(=O)c2c(N)c(C#N)c(-c3ccc(OC)cc3)cc12 | 108%
7 | CC(C)=CCc1c(O)c(CC=C(C)C)c2c(c1O)C(=O)C1=C[C@@H]3C[C@H]4C(C)(C)O[C@@](C/C=C(\C)C(=O)O)(C3=O)[C@@]14O2 | -55% (active)
8 | Cc1ccc(Nc2ncnc3c2c(C)nn3-c2ccc([N+](=O)[O-])cc2)cc1 | 46.3%
9 | COc1ccc(C(=O)c2c(N)c(C#N)cn2-c2cccc(OC)c2)cc1 | 30.3%
10 | NC(=S)N/N=C(/C=C/c1cn(-c2ccccc2)nc1-c1ccc(Cl)cc1)c1cc2ccccc2oc1=O | 14.8%
11 | CCOC(=O)C1=C(C)N=C2Sc3ccccc3N2C1c1ccccc1 (stereo not given) | 98.4%
12 | C#CCOc1ccc(C(Nc2ccc(Cl)cc2)c2nnnn2C2CCCCC2)cc1 (stereo not given) | 101%
13 | COC(=O)Nc1ccc(-c2nc(-c3cccc(O)c3)c(-c3ccnc(Br)c3)[nH]2)cc1 | 50.8%
14 | NS(=O)(=O)c1ccc(Nc2nc(N/N=C/c3ccc(C(F)(F)F)cc3)nc(Nc3ccccc3)n2)cc1 | 11.7%
15 | CCOC(=O)C1=C(C)Nc2nnc(Nc3ccccc3)n2C1c1ccccc1 (stereo not given) | 5.94% (active)
16 | COc1ccc(OC)c(NC2=C(Cl)C(=O)C(C)=C(C)C2=O)c1 | 92.3%
17 | COc1ccc(NC2=C(Cl)C(=O)C(C)=C(C)C2=O)cc1 | 101%
18 | C=C(C)C(=O)O[C@H]1C[C@@]2(C)OC(=CC2=O)/C(C)=C\[C@H]2OC(=O)C(=C)[C@H]12 | -72.1% (active)
19 | O=C(/C=C1\C=CN(CCCCCCF)c2ccccc21)n1ccc2ccccc21 | 100%
20 | CN(c1ccc(Br)cc1)S(=O)(=O)c1ccc(-c2cnc(C3CC3)o2)cc1 | 23.7%

Row | Compound | growth
21 | O=C(Nc1cc(F)cc2cccnc12)c1cnc(N2CCOCC2)cn1 | 9.55% (active)
22 | Cc1ccc(NC(=O)c2cccc(CN3CCN(C)CC3)c2)cc1Oc1ccc(-c2[nH]nc3ncnc(N)c23)cc1 | 79.6%
23 | COc1ccc(N2CCN(C(=O)CSc3ccc(-c4nc5cc(C)c(C)cc5[nH]4)cn3)CC2)cc1 | 80.4%
24 | COc1cc(/C=N/n2cnc3oc(-c4ccccc4)cc3c2=N)cc(CN2CCCC2)c1O | 104%
25 | COc1cc2cc(Oc3ccc(NC(=O)c4cccc(C(F)(F)F)c4)cc3)c(C)nc2cc1OCCN(C)C | 102%
26 | CN(C)CCn1c2ccc(N)cc2c2nc3ccccc3nc21 | 37%
27 | CC(=O)Nc1ccc(NC(=O)Nc2cccc(-c3nc(-c4ccc(NC(=O)c5cccs5)cc4Cl)no3)c2)cc1C(F)(F)F | -63.4% (active)
28 | Oc1ccc(CSc2nnc(-c3ccc(Oc4ccccc4)cc3)n2-c2ccccc2)c2cccnc12 | 19.3%
29 | O=C1[C@H]2Cc3c([nH]c4ccccc34)[C@H](c3ccc(Cl)cc3)N2C(=O)CN1C1CCN(Cc2c(Cl)cccc2Cl)CC1 | 76.8%
30 | Oc1ccc(CSc2nnc(-c3ccncc3)n2-c2ccccc2)c2cccnc12 | 5.81% (active)
31 | CCC(CC)N1C(=O)/C(=c2\sc3n(c2=O)C2C(NN=3)N(CC)C(=O)N2CC)c2ccccc21 (stereo not given) | 7.62% (active)
32 | CC1OC(O[C@@H]2[C@H](O)C(CO)OC(O[C@H]3COC(O[C@H]4CC[C@]5(C)[C@H]6CC[C@]78OC[C@@]9(CC[C@](C)(C=O)C[C@H]97)C(=O)C[C@@]8(C)[C@]6(C)CC[C@H]5C4(C)C)[C@@H](O)[C@@H]3O)[C@H]2OC2OC[C@@H](O)[C@@H](O)[C@@H]2O)[C@@H](O)[C@@H](O)[C@H]1O (stereo not given in full) | 105%
33 | O=[N+]([O-])c1ccc(-c2nnc(SCc3ccc(O)c4ncccc34)n2-c2ccccc2)cc1 | 30.5%
34 | CC[C@@](C)(NC(=O)C(C)(C)NC(=O)[C@@H](NC(=O)[C@@H]1CCCN1C(=O)C(C)(C)NC(=O)[C@H](CC(C)C)NC(=O)CNC(=O)C(C)(C)NC(=O)[C@@H](NC(=O)C(C)(C)NC(=O)[C@H](CCC(N)=O)NC(=O)[C@H](C)NC(=O)C(C)(C)NC(=O)[C@H](C)NC(=O)C(C)(C)NC(=O)[C@@H]1CCCN1C(=O)C(C)(C)NC(C)=O)C(C)C)C(C)C)C(=O)N[C@@H](CCC(N)=O)C(=O)N[C@@H](CCC(N)=O)C(=O)N[C@H](CO)Cc1ccccc1 | 14.6% [4.25 µM]
35 | Cn1c(SC(C(=O)Nc2ccc(F)cc2)c2ccccc2)nc2ccccc2c1=O (stereo not given) | 114%
36 | O=C(CSc1nnc(-c2ccc(Cl)cc2)n1-c1ccccc1)Nc1ccc(F)cc1 | 87.7%
37 | CCNC(=NCCCN(C)C)N/C(N)=N/c1nc2ccccc2s1 | 104%
38 | CCCCCCCCCC[C@@H](C)[C@@H]1CC(=O)N[C@H]([C@@H](C)O)C(=O)N[C@@H](C)C(=O)N[C@H](C)C(=O)N[C@@H](CCC(N)=O)C(=O)N[C@H](Cc2ccc(O)cc2)C(=O)N[C@@H](C(C)CC)C(=O)O1 (stereo not given in full) | 48.4%
39 | O=C(Nc1ccc(-c2nc(-c3cccc(O)c3)c(-c3ccnc(Br)c3)[nH]2)cc1)c1ccccc1 | 31.6%
40 | CCCC(=O)NC(c1cccnc1)c1cc(Cl)c2cccnc2c1O (stereo not given) | 19.7%
